Source: the supplement of paper PMC10849652
The full data set covers some 7,900 targets. This sample favours those with a hit. About 0.6% of all pairs of compound and target were hits. Values without a mark were called inactive.

Experiments:
Assay in all cases: log2 fold change, soluble protein after heating vs DMSO (PISA); higher = thermal stabilisation; K562 cells, 10 uM, 30 min; active = over 0.2 and 3.5 SD of the protein, either way, in both replicates (recomputed)
[1] = compound: C#Cc1cccc(Nc2ncnc3cc(OCCOC)c(OCCOC)cc23)c1 [erlotinib]
Procedure, shortened: (§1)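 For each measurement, 10 μM compound was applied for 30 min to K562 cells at 2×10^6 cells/mL. Aliquots were heated for 3 min across 48°C-58°C, pooled, and extracted in PBS with 0.5% NP-40 at 4°C; the supernatant after 21,000xg for 90 min was soluble protein. This was quantified by TMTpro 16plex LC-MS/MS with channel sums equalised, and thermal stability was reported relative to control samples from duplicates, on a log2 fold-change scale.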

[2] = compound: C/C(=N\NC(=O)C1=CC(=CC=C1)S(=O)(=O)N2CCOCC2)/C3=C(C=CC(=C3)Cl)O
Procedure, shortened: as §1

[3] = compound: C1=CC(=C(C=C1Cl)C2=NC3=NC=CN=C3C(=N2)NC4=CC=NC=C4)F
Procedure, shortened: as §1

[4] = compound: C1=CC(=CC=C1C2=NC3=C(N2)C=C(C=C3)C(=O)N)OC4=CC=C(C=C4)Cl
Procedure, shortened: as §1

[5] = compound: C1=CC2=C(C=CC(=C2)/C=C\3/C(=O)NC(=NCC4=CC=CS4)S3)N=C1
Procedure, shortened: as §1

[6] = compound: C1=CC2=NC=CN=C2C=C1/C=C/3\C(=O)NC(=O)S3
Procedure, shortened: as §1

[7] = compound: C1=CC=C(C=C1)C2=NC(=C(N2)C3=CC=NC=C3)C4=CC(=C(C=C4)Cl)O
Procedure, shortened: as §1

[8] = compound: C1=CC=C2C(=C1)C3=NNC4=CC=CC(=C43)C2=O
Procedure, shortened: as §1

[9] = compound: C1CCN(C1)C(=O)NC2=CC=CC(=C2)NC3=NC=C(C(=N3)NCCC4=CN=CN4)Br
Procedure, shortened: as §1

[10] = compound: C1CN(CCC1(CC2=CC=C(C=C2)Cl)N)C3=NC=NC4=C3C=CN4
Procedure, shortened: as §1

[11] = compound: C1COCCN1CCN2C3=CC=CC=C3N=C2NC(=O)C4=CC(=CC=C4)[N+](=O)[O-] [IRAK-1-4 Inhibitor I]
Procedure, shortened: as §1

[12] = compound: CC(=O)c1cnc2ccc(-c3cc(Cl)c(O)c(Cl)c3)nc2c1N[C@H]1CC[C@H](CN(C)C)CC1
Procedure, shortened: as §1

[13] = compound: CC(C)(C)Cn1c(N)nc2ccc(-c3[nH]c(C(C)(C)C)nc3-c3ccc(F)cc3)nc21 [ralimetinib]
Procedure, shortened: as §1

[14] = compound: CC(C)(O)CC(=O)NCCn1ccc2ncnc(Nc3ccc(Oc4cccc(C(F)(F)F)c4)c(Cl)c3)c21
Procedure, shortened: as §1

[15] = compound: CC(C)C1=C2N=C(C=C(N2N=C1)NCC3=CC=CC=C3)NCCCCCCN
Procedure, shortened: as §1

[16] = compound: CC(C)C[C@@H](C=O)NC(=O)[C@H](CC(C)C)NC(=O)[C@H](CC(C)C)NC(=O)OCc1ccccc1
Procedure, shortened: as §1

[17] = compound: CC(C)N(C[C@H]1O[C@@H](n2cnc3c(N)ncnc32)[C@H](O)[C@@H]1O)[C@H]1C[C@@H](CCc2nc3cc(C(C)(C)C)ccc3[nH]2)C1 [pinometostat]
Procedure, shortened: as §1

[18] = compound: CC1=C(C(CC(=O)N1)C2=CC=C(C=C2)C(F)(F)F)C(=O)NC3=C(C=C4C(=C3)C=NN4)F
Procedure, shortened: as §1

[19] = compound: CC1=C(C2=C(C=C1)C(=O)C3=CC=CC=C3N2CCCN)C
Procedure, shortened: as §1

[20] = compound: C=CC(=O)N1CCC[C@@H](n2nc(-c3ccc(Oc4ccccc4)cc3)c3c(N)ncnc32)C1 [ibrutinib]
Procedure, shortened: as §1

Sequence of UniProt Q15417 (Q15417 whole entry, looked up): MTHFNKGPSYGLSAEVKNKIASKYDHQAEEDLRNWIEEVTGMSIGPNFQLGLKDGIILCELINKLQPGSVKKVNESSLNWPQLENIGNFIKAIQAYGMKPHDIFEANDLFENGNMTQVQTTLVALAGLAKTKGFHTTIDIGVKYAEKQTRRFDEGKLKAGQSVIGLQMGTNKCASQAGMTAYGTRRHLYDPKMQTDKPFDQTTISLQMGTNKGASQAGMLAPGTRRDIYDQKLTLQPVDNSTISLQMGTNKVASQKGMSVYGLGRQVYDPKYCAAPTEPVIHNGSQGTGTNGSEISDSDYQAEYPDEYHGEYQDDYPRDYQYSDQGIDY
Sequence of UniProt Q99653 (Q99653 whole entry, looked up): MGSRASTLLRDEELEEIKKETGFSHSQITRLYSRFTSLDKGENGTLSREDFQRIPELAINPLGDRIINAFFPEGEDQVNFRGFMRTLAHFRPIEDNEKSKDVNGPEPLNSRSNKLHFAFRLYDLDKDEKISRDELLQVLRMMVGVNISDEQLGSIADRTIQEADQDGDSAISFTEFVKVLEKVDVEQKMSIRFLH
Sequence of UniProt Q12873 (Q12873 whole entry, looked up): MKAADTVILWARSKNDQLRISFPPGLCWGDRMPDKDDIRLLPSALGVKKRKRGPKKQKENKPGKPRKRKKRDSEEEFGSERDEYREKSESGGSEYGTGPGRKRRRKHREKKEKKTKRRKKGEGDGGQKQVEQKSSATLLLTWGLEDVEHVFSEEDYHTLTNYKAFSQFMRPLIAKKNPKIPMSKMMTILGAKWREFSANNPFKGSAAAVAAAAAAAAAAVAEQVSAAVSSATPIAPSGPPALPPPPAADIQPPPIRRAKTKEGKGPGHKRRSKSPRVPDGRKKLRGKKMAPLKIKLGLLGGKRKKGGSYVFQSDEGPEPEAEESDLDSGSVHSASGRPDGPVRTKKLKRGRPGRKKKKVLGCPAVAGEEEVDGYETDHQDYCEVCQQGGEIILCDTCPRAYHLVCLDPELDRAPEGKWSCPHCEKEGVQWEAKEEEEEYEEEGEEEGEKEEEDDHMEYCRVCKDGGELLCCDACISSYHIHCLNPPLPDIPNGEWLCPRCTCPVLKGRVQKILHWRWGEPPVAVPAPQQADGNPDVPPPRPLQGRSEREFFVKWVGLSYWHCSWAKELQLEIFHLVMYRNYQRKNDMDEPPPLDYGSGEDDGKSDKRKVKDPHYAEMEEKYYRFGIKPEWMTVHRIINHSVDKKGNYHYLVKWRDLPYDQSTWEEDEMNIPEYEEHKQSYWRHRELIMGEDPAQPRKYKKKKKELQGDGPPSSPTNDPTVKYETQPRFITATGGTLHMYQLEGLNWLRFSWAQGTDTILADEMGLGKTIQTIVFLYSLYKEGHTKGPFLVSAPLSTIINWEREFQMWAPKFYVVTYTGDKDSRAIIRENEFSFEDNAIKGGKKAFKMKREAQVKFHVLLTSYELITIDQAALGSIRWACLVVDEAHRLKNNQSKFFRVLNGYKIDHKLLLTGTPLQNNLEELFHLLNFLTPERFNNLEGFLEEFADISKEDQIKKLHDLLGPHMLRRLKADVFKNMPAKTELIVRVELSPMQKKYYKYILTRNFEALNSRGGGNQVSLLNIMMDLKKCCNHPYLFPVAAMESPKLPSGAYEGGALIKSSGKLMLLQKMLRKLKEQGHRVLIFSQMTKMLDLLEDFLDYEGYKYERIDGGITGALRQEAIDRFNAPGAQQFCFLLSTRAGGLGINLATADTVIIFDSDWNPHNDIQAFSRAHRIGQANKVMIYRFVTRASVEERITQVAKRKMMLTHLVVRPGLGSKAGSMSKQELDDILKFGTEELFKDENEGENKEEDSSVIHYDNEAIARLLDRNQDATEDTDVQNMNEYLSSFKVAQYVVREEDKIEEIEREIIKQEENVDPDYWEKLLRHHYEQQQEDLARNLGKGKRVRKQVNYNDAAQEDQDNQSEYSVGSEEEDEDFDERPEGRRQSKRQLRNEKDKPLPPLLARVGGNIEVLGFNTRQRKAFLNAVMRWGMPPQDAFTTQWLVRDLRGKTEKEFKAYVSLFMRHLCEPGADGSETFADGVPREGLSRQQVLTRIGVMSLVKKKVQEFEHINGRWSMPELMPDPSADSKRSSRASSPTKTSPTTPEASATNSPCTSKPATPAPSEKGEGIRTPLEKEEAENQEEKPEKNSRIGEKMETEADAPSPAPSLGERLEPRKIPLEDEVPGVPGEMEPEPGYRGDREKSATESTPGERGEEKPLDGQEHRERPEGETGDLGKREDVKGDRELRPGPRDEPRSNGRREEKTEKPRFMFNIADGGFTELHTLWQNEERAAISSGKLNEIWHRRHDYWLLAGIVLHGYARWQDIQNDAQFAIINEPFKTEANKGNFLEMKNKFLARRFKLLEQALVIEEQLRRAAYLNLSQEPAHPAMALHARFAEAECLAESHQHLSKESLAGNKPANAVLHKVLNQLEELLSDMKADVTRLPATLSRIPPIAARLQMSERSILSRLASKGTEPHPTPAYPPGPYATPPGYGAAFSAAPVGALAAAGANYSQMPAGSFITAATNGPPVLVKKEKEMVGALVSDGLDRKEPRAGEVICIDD
Sequence of UniProt P19397 (P19397 whole entry, looked up): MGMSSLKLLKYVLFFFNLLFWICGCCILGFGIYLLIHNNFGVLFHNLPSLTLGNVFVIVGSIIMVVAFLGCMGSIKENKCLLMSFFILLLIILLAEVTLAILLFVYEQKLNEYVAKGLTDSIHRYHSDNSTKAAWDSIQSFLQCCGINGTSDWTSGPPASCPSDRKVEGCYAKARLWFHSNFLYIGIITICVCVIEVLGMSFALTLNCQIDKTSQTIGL
Sequence of UniProt Q5JTJ3 (Q5JTJ3 whole entry, looked up): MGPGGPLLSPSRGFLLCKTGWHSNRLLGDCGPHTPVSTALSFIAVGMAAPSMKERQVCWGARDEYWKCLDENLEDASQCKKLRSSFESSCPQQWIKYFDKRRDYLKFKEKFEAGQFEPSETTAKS
Sequence of UniProt Q14061 (Q14061 whole entry, looked up): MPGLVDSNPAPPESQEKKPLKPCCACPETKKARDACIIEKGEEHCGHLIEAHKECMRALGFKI
Sequence of UniProt P09497 (P09497 whole entry, looked up): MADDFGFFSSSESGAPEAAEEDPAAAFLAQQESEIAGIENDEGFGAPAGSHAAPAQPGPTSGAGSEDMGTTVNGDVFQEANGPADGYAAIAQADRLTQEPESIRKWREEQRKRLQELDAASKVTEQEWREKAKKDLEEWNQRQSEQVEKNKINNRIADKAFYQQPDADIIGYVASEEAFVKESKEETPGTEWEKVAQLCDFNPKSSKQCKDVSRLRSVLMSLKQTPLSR
Sequence of UniProt P11802 (P11802 whole entry, looked up): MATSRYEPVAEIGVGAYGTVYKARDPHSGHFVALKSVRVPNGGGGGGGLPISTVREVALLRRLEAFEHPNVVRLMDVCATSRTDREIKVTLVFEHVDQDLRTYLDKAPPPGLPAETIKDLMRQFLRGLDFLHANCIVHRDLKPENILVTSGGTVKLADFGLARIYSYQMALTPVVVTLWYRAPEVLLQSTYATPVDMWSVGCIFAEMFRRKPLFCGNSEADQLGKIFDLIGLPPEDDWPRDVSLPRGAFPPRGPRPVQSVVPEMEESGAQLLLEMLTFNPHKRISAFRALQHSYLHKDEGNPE
Sequence of UniProt P08174 (P08174 whole entry, looked up): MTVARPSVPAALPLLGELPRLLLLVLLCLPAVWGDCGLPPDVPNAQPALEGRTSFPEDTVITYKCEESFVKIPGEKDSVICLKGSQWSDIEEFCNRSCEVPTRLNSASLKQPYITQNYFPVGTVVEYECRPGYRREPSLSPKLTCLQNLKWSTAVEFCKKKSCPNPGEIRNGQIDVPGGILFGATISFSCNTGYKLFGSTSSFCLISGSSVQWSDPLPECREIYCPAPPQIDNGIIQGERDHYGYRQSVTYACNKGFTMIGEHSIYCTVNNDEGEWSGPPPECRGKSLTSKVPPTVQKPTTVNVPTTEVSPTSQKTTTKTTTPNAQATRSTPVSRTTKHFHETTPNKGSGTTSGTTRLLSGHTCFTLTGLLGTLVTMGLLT
Sequence of UniProt Q16740 (Q16740 whole entry, looked up): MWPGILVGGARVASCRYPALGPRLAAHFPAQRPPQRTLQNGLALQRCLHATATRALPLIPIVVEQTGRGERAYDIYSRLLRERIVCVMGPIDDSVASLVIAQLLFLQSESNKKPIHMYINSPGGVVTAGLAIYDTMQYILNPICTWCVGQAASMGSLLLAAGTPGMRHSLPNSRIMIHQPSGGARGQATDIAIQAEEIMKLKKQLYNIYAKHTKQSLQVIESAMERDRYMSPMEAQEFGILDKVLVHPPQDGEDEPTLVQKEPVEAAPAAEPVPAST
Sequence of UniProt Q9BWU1 (Q9BWU1 whole entry, looked up): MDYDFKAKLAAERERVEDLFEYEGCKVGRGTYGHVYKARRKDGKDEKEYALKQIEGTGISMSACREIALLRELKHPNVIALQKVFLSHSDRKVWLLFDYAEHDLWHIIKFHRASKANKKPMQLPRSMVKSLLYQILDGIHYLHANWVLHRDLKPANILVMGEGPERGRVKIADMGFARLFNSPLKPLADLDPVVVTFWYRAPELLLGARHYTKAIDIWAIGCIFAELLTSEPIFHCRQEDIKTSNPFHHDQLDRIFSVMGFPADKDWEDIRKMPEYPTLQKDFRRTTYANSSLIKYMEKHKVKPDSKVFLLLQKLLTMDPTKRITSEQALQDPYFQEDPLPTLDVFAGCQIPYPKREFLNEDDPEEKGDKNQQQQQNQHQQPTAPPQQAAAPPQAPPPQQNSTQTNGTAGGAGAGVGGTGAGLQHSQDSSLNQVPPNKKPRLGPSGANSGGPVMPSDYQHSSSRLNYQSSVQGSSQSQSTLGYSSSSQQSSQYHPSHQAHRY
Sequence of UniProt P60033 (P60033 whole entry, looked up): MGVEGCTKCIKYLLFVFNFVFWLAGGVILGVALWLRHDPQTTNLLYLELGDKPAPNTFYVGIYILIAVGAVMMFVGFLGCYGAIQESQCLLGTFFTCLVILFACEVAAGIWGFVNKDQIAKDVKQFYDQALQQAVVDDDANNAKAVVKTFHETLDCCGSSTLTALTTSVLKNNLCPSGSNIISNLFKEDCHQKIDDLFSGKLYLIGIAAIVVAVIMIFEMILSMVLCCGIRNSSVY

Row | Target | log2 fold change [1] | log2 fold change [2] | log2 fold change [3] | log2 fold change [4] | log2 fold change [5] | log2 fold change [6] | log2 fold change [7] | log2 fold change [8] | log2 fold change [9] | log2 fold change [10] | log2 fold change [11] | log2 fold change [12] | log2 fold change [13] | log2 fold change [14] | log2 fold change [15] | log2 fold change [16] | log2 fold change [17] | log2 fold change [18] | log2 fold change [19] | log2 fold change [20]
1 | CLPP (UniProt Q16740) | -0.025 | 0.013 | -0.069 | 0.037 | 0.042 | 0.003 | 0.023 | 0.035 | -0.028 | 0.022 | -0.023 | 0.022 | -0.012 | 0.017 | 0.097 | -0.008 | -0.094 | -0.011 | 0.079 | –
2 | CLUH, A0A494C0R8 | -0.008 | -0.081 | 0.253 | -0.107 | 0.127 | 0.235 | -0.081 | 0.03 | 0.07 | 0.05 | -0.016 | 0.508 (active) | -0.125 | -0.231 | -0.257 | 0.199 | -0.044 | -0.058 | 0.046 | –
3 | CD81 (UniProt P60033) | -0.065 | 0.033 | 0.059 | 0.039 | -0.065 | 0.059 | 0.013 | -0.043 | 0.098 | 0.206 | 0.027 | -0.026 | -0.045 | -0.018 | 0.33 | -0.122 | -0.05 | 0.004 | -0.01 | 0.007
4 | CD53 (UniProt P19397) | 0.041 | 0.028 | 0.059 | -0.006 | 0.064 | 0.01 | -0.221 | -0.086 | -0.001 | -0.007 | 0.097 | -0.026 | -0.24 | -0.021 | 0.229 | 0.051 | -0.014 | -0.004 | 0.105 | 0.033
5 | COA6 isoform 2 (UniProt Q5JTJ3) | 0.012 | 0.022 | 0.045 | 0.007 | 0.023 | 0.062 | -0.053 | -0.108 | 0.047 | 0.02 | 0.043 | 0.019 | -0.071 | 0.045 | 0.059 | -0.026 | -0.04 | 0.016 | -0.004 | 0.036
6 | CDK1 (UniProt P06493) | 0.045 | 0.06 | 0.021 | 0.003 | -0.054 | 0.018 | 0.003 | -0.003 | 0.007 | -0.009 | 0 | -0.401 (active) | -0.031 | -0.051 | -0.02 | 0.051 | 0 | 0.012 | -0.021 | -0.046
7 | CHP1 (UniProt Q99653) | -0.022 | 0.024 | 0.097 | 0.012 | -0.056 | 0.008 | 0.287 (active) | 0.006 | -0.07 | 0.091 | 0.091 | 0.001 | 0.145 | -0.017 | 0.017 | -0.061 | -0.02 | -0.017 | -0.047 | -0.024
8 | CHD3 isoform 3 (UniProt Q12873) | -0.052 | 0.148 | 0.005 | -0.062 | 0 | 0.034 | 0.388 | -0.123 | -0.125 | -0.093 | -0.052 | -0.284 | 0.36 | -0.075 | -0.319 | 0.186 | 0.071 | 0.125 | -0.009 | -0.1
9 | CD55 isoform 7 (UniProt P08174) | -0.065 | -0.002 | -0.031 | 0.036 | -0.121 | -0.015 | 0.011 | -0.062 | -0.079 | 0.008 | -0.043 | -0.008 | 0.016 | 0.037 | 0.155 | -0.012 | 0.019 | 0.02 | -0.054 | 0.071
10 | CLCN3 (UniProt P51790) | -0.024 | 0.079 | -0.053 | -0.045 | 0.023 | 0.07 | -0.01 | -0.03 | -0.032 | 0.055 | 0.014 | -0.062 | -0.076 | 0.015 | -0.05 | -0.039 | -0.031 | -0.045 | -0.053 | –
11 | CLTB (UniProt P09497) | 0.106 | -0.042 | 0.038 | -0.05 | -0.02 | 0.039 | 0.069 | 0.028 | 0.008 | 0.023 | 0.053 | 0.089 | 0.061 | -0.021 | 0.024 | -0.067 | -0.07 | 0 | -0.007 | –
12 | CDK4 (UniProt P11802) | 0.075 | -0.244 | -0.008 | -0.086 | 0.329 | 0.11 | -0.067 | 0.032 | – | – | 0.001 | 0.685 (active) | 0.054 | -0.098 | -0.333 | 0.105 | 0.081 | -0.069 | – | -0.004
13 | CNN3 (UniProt Q15417) | 0.013 | 0.158 | 0.064 | -0.088 | 0.054 | 0.056 | – | 0.016 | 0.041 | -0.116 | – | -0.007 | – | -0.138 | -0.17 | – | – | 0.058 | 0.012 | -0.067
14 | CD84 (UniProt Q9UIB8) | 0.131 | 0.052 | -0.027 | 0.099 | 0.01 | – | – | 0.033 | -0.032 | 0.111 | – | -0.166 | – | 0.068 | 0.024 | – | – | – | 0.233 | –
15 | COX17 (UniProt Q14061) | -0.032 | -0.064 | 0.375 | -0.009 | 0.035 | – | 0.207 | 0.404 | -0.117 | 0 | -0.14 | -0.052 | 0.41 | -0.158 | 0.019 | -0.196 | -0.014 | 0.241 | 0.086 | –
16 | CLASP2 (UniProt O75122) | 0.089 | -0.078 | – | 0.082 | -0.211 | 0.133 | 0.286 | -0.106 | – | – | 0.027 | -0.852 | -0.067 | – | 0.086 | 0.161 | 0.057 | 0.116 | – | –
17 | CDK19 (UniProt Q9BWU1) | -0.2 | -0.116 | 0.053 | 0.268 | 0.111 | – | -0.167 | 0.099 | 0.003 | 0.021 | – | 0.541 (active) | -0.133 | -0.02 | 0.222 | 0.074 | – | -0.156 | 0.119 | –
